# BRCT inh green = qHTS Assay for Inhibitors of BRCT-Phosphoprotein Interaction (Green Fluorophore); AID 875, 2007; 0.05% of 75,000 active; Potency, µM (top dose mostly 76.9 µM), most hits filed as inhibitors; BRCA1 BRCT-phosphopeptide binding, green fluorescence polarization
#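 Fluorescence polarization: His-tagged BRCT (~35 kDa BRCA1 C-terminus, 250 nM) bound to 100 nM fluorescein-labeled phosphorylated 10-aa BACH1 peptide, pH 7.3 phosphate buffer with DTT and Tween 20. Compounds incubated 12 min at room temperature; inhibition read as lowered polarization.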
# TsaE inh = qHTS Assay for Inhibitors of YjeE | purified YjeE enzyme, qHTS inhibition assay | 0.05% of 71,000 active | tRNA threonylcarbamoyladenosine biosynthesis protein TsaE (Escherichia coli (strain … | Potency, µM
#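 Fluorescence polarization of a BODIPY Texas Red–ADP probe (2 uM) bound to purified YjeE (10 uM) was read after 15 min room-temperature incubation with compounds. Loss of polarization marks inhibitors; ADP serves as titrated control.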
# BRCT inh red = qHTS Assay for Inhibitors of BRCT-Phosphoprotein Interaction (Red Fluorophore); Breast cancer type 1 susceptibility protein (Homo sapiens), P38398; BRCT-phosphopeptide binding, red fluorescence polarization; Potency, µM (titrated, usually from 76.9 µM), hits mostly inhibitors; 0.03% of 75,000 active; AID 892, 2007
#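 Fluorescence polarization: 100 nM His-tagged BRCA1 BRCT with 100 nM TAMRA-labelled phospho-BACH1 decapeptide, phosphate buffer pH 7.3 with 150 mM NaCl, DTT, 0.01% Tween 20; 12 min RT. Binding inhibition seen as FP decrease.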
# TSHR ag = qHTS Assay for Agonists of the Thyroid Stimulating Hormone Receptor | HEK293-CNG-TSHR cells (CNG channel as cAMP sensor), membrane potential dye, cAMP | 0.48% of 73,000 active | Thyrotropin receptor (Homo sapiens), P16473 | Potency, µM (titrated, usually from 57.1 µM), most hits filed as activators | AID 926, 2007; active means well fitted activation curve with a large enough effect in the main read-out, with a control signal flat, not every such curve was filed as active; inconclusive means small, poorly fitted or top-dose-only effect, or a change in a side signal; inactive means no such curve, though single readings can be large or run the other way; reference of the percent scale not stated here;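 further: the control signal comes from parental cells without the receptor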
# Target sequence (P16473 whole entry, looked up): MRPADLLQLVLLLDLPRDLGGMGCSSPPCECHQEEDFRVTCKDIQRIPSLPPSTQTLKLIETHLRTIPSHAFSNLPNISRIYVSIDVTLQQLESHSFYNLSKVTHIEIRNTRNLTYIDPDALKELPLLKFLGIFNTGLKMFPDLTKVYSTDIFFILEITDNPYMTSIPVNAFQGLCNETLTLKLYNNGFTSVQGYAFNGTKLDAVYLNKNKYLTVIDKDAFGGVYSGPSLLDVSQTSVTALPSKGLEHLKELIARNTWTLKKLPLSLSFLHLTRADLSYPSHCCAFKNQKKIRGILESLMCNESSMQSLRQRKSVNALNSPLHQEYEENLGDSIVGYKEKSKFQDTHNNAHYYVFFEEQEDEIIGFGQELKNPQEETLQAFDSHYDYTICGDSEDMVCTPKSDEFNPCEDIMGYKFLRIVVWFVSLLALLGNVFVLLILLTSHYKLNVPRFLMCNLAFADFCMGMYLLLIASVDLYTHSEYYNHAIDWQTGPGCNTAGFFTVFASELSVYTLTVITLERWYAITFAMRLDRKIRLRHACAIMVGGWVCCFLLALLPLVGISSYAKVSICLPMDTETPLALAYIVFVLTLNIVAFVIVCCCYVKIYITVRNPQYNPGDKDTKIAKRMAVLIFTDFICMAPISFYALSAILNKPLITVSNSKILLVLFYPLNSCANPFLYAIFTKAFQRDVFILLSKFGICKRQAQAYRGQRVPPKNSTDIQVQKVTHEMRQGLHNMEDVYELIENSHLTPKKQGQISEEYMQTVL
#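 HEK 293 cells stably expressing TSHR and a cAMP-gated CNG channel; parental CNG-only cells as counterscreen. Cells preloaded 60 min with membrane potential dye plus 100 uM RO 20-1724, then compound 30 min; fluorescence read at 590 nm.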
# DNA Pol III inh = qHTS Assay for Inhibitors of DNA Polymerase III Holoenzyme System. reconstituted DNA polymerase III holoenzyme replication, biochemical. Potency, µM (doses to about 57.1 µM). 0.25% of 71,000 active. AID 603, 2007
#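 Reconstituted *E. coli* holoenzyme (0.35 nM Pol III, 1 nM beta, 154 nM SSB, 2 nM primase) was preincubated with compound for 15 min at RT. Synthesis on 1.4 nM ssM13Gori ran 35 min, then was stopped with PicoGreen/EDTA and read as dsDNA fluorescence.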
# HEK293 cAMP cs = qHTS Assay for Agonists of the Thyroid Stimulating Hormone Receptor: Activators of Intracellular cAMP Concentrations in Parental HEK 293; Potency, µM (highest dose often 57.1 µM), actives largely listed as activators; parental HEK293 CNG cAMP sensor, membrane potential fluorescence; 2.5% of 73,000 active; further: nearly all actives have a fitted effect of over 55% in size
#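 Counterscreen for endogenous-receptor signalling: CNG-channel HEK 293 cells report cAMP rise by membrane depolarization. After 60 min dye equilibration with 100 uM RO 20-1724, compounds incubated 30 min before bottom-read fluorescence at 590 nm.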
# Numbers stand for hits; - = inactive; ? = inconclusive; . = no result given; ! = not active in a repeat; [ ] = remark or other dose. A selection: hits, their analogues and other compounds. The true share with any hit is near 3.2%. Unless noted, the call rests on the fitted dose curve; in most records, active means well fitted curve in the direction sought with a large enough effect; inconclusive means small, poorly fitted or top-dose-only effect, or another doubt; inactive means no such curve, though single readings can be large; an effect the other way counts as inactive or inconclusive.
SMILES,BRCT inh green,TsaE inh,BRCT inh red,TSHR ag,DNA Pol III inh,HEK293 cAMP cs
CCCCn1nnc(NC(=O)c2sc3cc(Cl)ccc3c2Cl)n1,-,-,-,?,-,25.1µM
COc1cc(C2N(c3cccc(Cl)c3)C(=O)C3CCCN32)cc(OC)c1OC (configuration not stated),-,-,-,-,-,-
Cc1ccc(S(=O)(=O)Nc2cccc(-c3cn4ccsc4n3)c2)cc1,-,-,-,-,-,-
COc1ccc(NC(=O)N2CCCC3(CCN(C(=O)c4c(C)noc4C)CC3)C2)cc1,-,-,-,-,-,-
C=C[C@](C)(O)CCC1C(=C)CC(O)C2C(C)(C)CCCC12C (some centres not stated),-,.,-,.,.,.
c1ccc(CCc2nn3c(Cn4cnc5ccccc54)nnc3s2)cc1,-,-,-,?,-,?
Cc1ccc(OCC(O)Cn2c(=N)n(CCN3CCCCC3)c3ccccc32)cc1 (configuration not stated),-,-,-,?,-,?
CCc1cc2cc(C(=O)N3CCN(Cc4ccccc4)CC3)sc2s1,-,-,-,?,-,31.6µM
COc1ccccc1CNc1ncncc1-c1ccc(N(C)C)cc1,-,-,-,6.31µM,-,-
COc1c(O)cc2c(c1O)[C@@H]1O[C@@H](CO)[C@@H](O)[C@@H](O)[C@@H]1OC2=O,-,-,-,?,-,?
COc1ccc(Cn2nnnc2C(CC(C)C)N2CCN(c3ccccc3)CC2)cc1 (configuration not stated),-,-,-,?,-,?
CCOc1ccc(CCNC(=O)Cn2c(-c3nonc3N)nc3ccccc32)cc1OCC,-,-,-,?,-,?
Cc1cc(C)n(-c2ccn(Cc3ccc(Cl)cc3Cl)c(=O)n2)n1,-,-,-,?,-,16µM
CC(=O)N[C@H](Cc1c[nH]c2ccccc12)C(N)=O,-[3.08 µM],.,-,.,.,.
COc1ccc(C(c2nnnn2Cc2ccccc2)N2CCN(C(=O)c3ccco3)CC2)cc1 (configuration not stated),-,-,-,?,-,?
COCCNc1nc2c(c(=O)n(C)c(=O)n2C)n1Cc1cccc(C)c1,-,-,-,-,-,-
O=C(O)C1CCCN1S(=O)(=O)c1cccc2cccnc12 (configuration not stated),-,-,-,-,-,-
CCOC(=O)c1ccc(N2C(=O)C3CC=CCC3C2=O)cc1 (configuration not stated),-,-,-,-,-,-
CCOc1ccc(Br)cc1-c1noc(-c2cccs2)n1,-,-,-,25.1µM,-,-
CCCCC[C@H](O)C=C[C@H]1[C@H](O)CC(=O)[C@H]1CCCCCCC(=O)O,-,-,-,?,-,0.01µM
COc1cccc(OC)c1-c1nn2c(-c3cc(-c4ccccc4)n[nH]3)nnc2s1,-,?,-,-,12.6µM,-
CS(=O)(=O)N(CC(=O)O)Cc1ccccc1,-[15.4 µM],-,-[15.4 µM],-[11.4 µM],-[11.4 µM],-[11.4 µM]
CC(=O)Nc1ccc(S(=O)(=O)NCCc2cc3c(C)ccc(C)c3[nH]c2=O)cc1,-,-,-,?,-,25.1µM
Nc1nc(Cl)nc2c1ncn2[C@@H]1O[C@@H](CO)[C@@H](O)[C@H]1O,-,-,-,?,-,7.9µM
CCCCCCn1c(SCC(C)C)nc2c1c(=O)[nH]c(=O)n2C,-,-,-,?,-,25.1µM
SMILES,BRCT inh green,TsaE inh,BRCT inh red,TSHR ag,DNA Pol III inh,HEK293 cAMP cs
CCC(c1nnnn1CCc1ccccc1)N(Cc1ccco1)Cc1cc2cccc(C)c2[nH]c1=O (configuration not stated),-,-,-,?,-,15.8µM
CC1CCC2C(=O)OC(CN=[N+]=[N-])CN2C1c1ccc(Br)cc1 (configuration not stated),-[15.4 µM],.,-[15.4 µM],?,.,5µM!
CCc1c(O)nc(SCC(=O)Nc2ccc3c(c2)CCC3)[nH]c1=O,-,-,-,?,-,25µM
C=C[C@@]1(C)CC(=O)[C@@]2(O)[C@@]3(C)[C@H](O)CCC(C)(C)[C@@H]3[C@H](O)[C@H](OC(C)=O)[C@]2(C)O1,-,-,-,?,-,0.5µM
Clc1ccccc1-c1nn2c(Cn3cnc4ccccc43)nnc2s1,-,-,-,3.2µM,-,-
COc1cccc(Nc2ncc3ncc(=O)n(C)c3n2)c1,-,-,-,-,-,-
CCOc1ccc(S(=O)(=O)n2c(C)nc3ccccc32)cc1,-,-,-,-,-,-
CC1CCC2(OC1)OC1CC3C4CCC5CC(O)CCC5(C)C4=CCC3(C)C1C2C (configuration not stated),-[3.08 µM],.,-,.,.,.
Cc1cc(C)c(OCC(=O)Nc2ccccc2N2CCOCC2)c(C)c1,-,-,-,?,-,?
CCOC(=O)c1oc2ccc(S(=O)(=O)N3CCC(C)CC3)cc2c1C,-,-,-,?,-,25.1µM
O=S(=O)(O)c1ccc(N=Nc2ccccc2)cc1,-[15.4 µM],-,-[15.4 µM],-[11.4 µM],-[11.4 µM],-[11.4 µM]
Cc1cc(C(=O)CSc2nnnn2C)c(C)n1-c1ccc2c(c1)OCCO2,-,-,-,?,-,?
COc1ccccc1CN1CCC2(CC1)CCN(S(C)(=O)=O)CC2,-,-,-,?,-,?
Cc1nc(N2CCOCC2)c2nc(-c3ccccc3)n(CC3CCN(C)CC3)c2n1,-,-,-,-,-,-
CN(C)[C@H]1C(=O)C(C(=O)NCN2CCCC2)=C(O)[C@]2(O)C(=O)C3=C(O)c4c(O)cccc4[C@](C)(O)[C@H]3C[C@H]12,-[15.4 µM],-,-[15.4 µM],-[11.4 µM],3.16µM,-[11.4 µM]
C[N+](C)(C)c1cc2c(nn1)Nc1ccccc1S2,-[15.4 µM],-,-[15.4 µM],-[11.4 µM],-[11.4 µM],-[11.4 µM]
O=C(NC12CC3CC(CC(C3)C1)C2)N1CCN(C(=O)C2CCCO2)CC1 (configuration not stated),-,-,-,-,-,-
CCOC(=O)c1oc2ccccc2c1CSc1nnnn1-c1ccc(C)cc1,-,-,-,?,-,7.9µM
O=c1ccn(C2OC(COP(=O)(O)OP(=O)(O)OP(=O)(O)O)C(O)C2O)c(=O)[nH]1 (configuration not stated),-,.,-,.,.,.
Cc1cc(C(=O)CSc2nnc(-c3ccco3)o2)c(C)n1-c1ccc2c(c1)OCCO2,-,-,-,?,-,16µM
CC1(C)CC2CC(C)(CN2C(=O)COC(=O)c2ccc(Cl)cc2N)C1 (configuration not stated),-,-,-,?,-,25.1µM
Cc1cc2oc(=O)cc(CN3CCC(C)CC3)c2cc1Cl,-,-,-,?,-,25µM
